Here are results for 98 compounds from PubChem BioAssay AID588397 (National Center for Advancing Translational Sciences (NCATS), 2011).

Values joined by “and” are separate entries in the source; they are usually repeats but may differ in a detail not shown here. Equal values may be shown once. Among all 1,300 compounds or so, about 1,000 (77%) were called active. Not shown: some 7% with an inconclusive outcome. The set was probably picked from earlier hits. Some of the results follow. Values without a mark were called inactive. Calls follow the shape of the dose curve; as a rule, active = well fitted inhibition curve with a large enough effect; inconclusive = small, poorly fitted or top-dose-only effect; inactive = no such curve, though single readings can be large or run the other way.
% is scaled to controls: 0 for no effect and ±100 for the full control effect; potency is read from the fitted curve at half-maximal effect.

The nature of the test: qHTS of small molecules that selectively kill Giardia lamblia: Hit Validation.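 Also: viability measured as ATP content by luminescence so killing lowers signal; nearly all actives have a fitted effect of over 65% in size.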 The conditions noted are these: Giardia lamblia trophozoite viability, dose-response; series mostly up to 38.3 µM; activity change, negative = killing: at the top concentration. The method in brief: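 Luminescent ATP signal served as the viability read-out, measured 15-30 min after adding ATP detection reagent to trophozoites that had been incubated with compounds for 48 hrs at 37 deg C anaerobically at 100 cells/well.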
In general terms: Quantitative high-throughput screening tests each substance at several concentrations.
For `Cc1ccc(-c2[nH][nH]c(=O)c(=O)c2N=Nc2ccccc2)cc1`, the Potency was 1.3 µM (active).
As for `O=C(Cc1ccc(Br)cc1)Nc1ncc([N+](=O)[O-])s1`, the Potency is 0.23 µM (active).
For `Cc1ccc(CN=c2c([N+](=O)[O-])nn(-c3cccc(C)c3)n2O)cc1`, the Potency was 18.3 µM (active).
With `COc1ccccc1CN=c1c([N+](=O)[O-])nn(-c2ccc3c(c2)OCCO3)n1O`, the Potency is 4.6 µM (active).
In the case of `CN(C)C(=O)CCc1ccc2c3c([nH]c2c1)[C@]1(CCC2CCCC2)[C@@H](C(=O)N2CCOCC2)C[C@H](CC(=O)NCCN2CCOCC2)C(=O)N1CC3`, the “activity change, negative = killing” value is -13.7%.
As for `Cc1ccc(C(=O)c2c3ccc([N+](=O)[O-])cc3[n+]([O-])n2CCCC(N)=O)cc1`, the Potency is 3.65 µM (active).
As to `CC(=O)O[C@@H]1[C@@H](OC(C)=O)[C@H](n2ccc3cc([N+](=O)[O-])ccc32)OC[C@@H]1OC(C)=O`, the Potency is 0.259 µM (active).
Take `CCc1ccc(-c2nc3c(=O)n(C)c(=O)nc-3n(CC)n2)cc1`: the Potency is 0.183 µM (active).
For `CCCCCN=Cc1c(C)[nH]n(-c2nc3ccccc3s2)c1=O`, the Potency was 3.26 µM (active).
In the case of `COc1ccc(C(=O)Nc2ccc(C)cn2)c(OC)c1`, the Potency is 0.579 µM (active).
As for `CSC1SCC2C(=O)N(C)C(C(C)C)C(=O)OCC(NC(=O)c3cnc4ccccc4n3)C(=O)NC(C)C(=O)N(C)C1C(=O)N(C)C(C(C)C)C(=O)OCC(NC(=O)c1cnc3ccccc3n1)C(=O)NC(C)C(=O)N2C` (stereo not drawn), the Potency is 0.206 µM (active).
Still for that read-out and setting: then `CC(=O)N1CCc2c(sc(NC(=O)c3ccc([N+](=O)[O-])o3)c2C#N)C1`, with 1.16 µM (active); and `COc1ccc(NS(=O)(=O)c2ccc(C)cc2)c([N+](=O)[O-])c1`, with 1.83 µM (active).
Regarding `O=C(Nc1ncc([N+](=O)[O-])s1)c1ccccc1Br`, the Potency is 0.206 µM (active).
With `COC(=O)/C(=C\c1ccc([N+](=O)[O-])o1)NC(=O)c1ccccc1`, the Potency was 1.03 µM (active).
Turning to `CCC(Oc1ccccc1)C(=O)Nc1ncc([N+](=O)[O-])s1` (stereo not drawn), the Potency is 0.103 µM (active).
In the case of `O=C1OC(CN(Cc2ccccc2)Cc2ccccc2)CN1N=Cc1ccc([N+](=O)[O-])o1` (stereo not drawn), the Potency was 0.65 µM (active).
In the case of `CCCCCCSc1ccc([C@H]2N[C@@](Cc3ccccc3)(C(=O)OC)[C@H]3C(=O)N(C)C(=O)[C@@H]23)cc1`, the “activity change, negative = killing” value is -9.35%.
`c1ccc2cc3c(NCCN4CCOCC4)ccnc3cc2c1`: the Potency is 1.83 µM (active).
As for `CCOC(=O)Cc1csc(SCC(=O)NC2CCCCC2)n1`, the “activity change, negative = killing” value was -6.03%.
On to `C=CCn1c(C)cc(C(=O)COc2ccc(C)nc2[N+](=O)[O-])c1C`, for which the Potency was 0.46 µM (active).
Same read-out and setting: then `O=C1NC(=O)/C(=C\c2ccc(Oc3ccc([N+](=O)[O-])cn3)cc2)S1`, with 9.18 µM (active); and `O=[N+]([O-])c1nn(-c2ccc3c(c2)OCCO3)n(O)c1=NCCCO`, with 2.05 µM (active).
For the compound `CC1CC(C)C(=NNC(N)=O)C(C(O)CC2CCC(=O)NC2=O)C1` (stereo not drawn), the Potency was 0.163 µM (active).
Consider `Cn1nc(-c2ccncc2)nc2c(=O)n(C)c(=O)nc1-2`, for which the Potency was 1.16 µM (active).
Turning to `O=C(CCN1C(=O)c2ccccc2C1=O)NCc1ccc(F)cc1`, the “activity change, negative = killing” value is -5.49%.
Regarding `Nc1nc(Cl)nc2c1ncn2C1CC(O)C(CO)O1` (stereo not drawn), the Potency is 0.115 µM (active).
Same read-out and setting: the value for `CC1(C(=O)N/N=C/c2ccc([N+](=O)[O-])o2)CC1(Br)Br` (stereo not drawn) was 0.65 µM (active); that for `CCOC(=O)Cn1c(=NC(=O)c2ccc([N+](=O)[O-])s2)sc2ccccc21` was 1.83 µM (active).
On to `N#C/C(=C(/O)c1ccc([N+](=O)[O-])o1)c1nc2ccccc2[nH]1`, for which the Potency is 0.326 µM (active).
As to `COc1cc(C(=O)/C=C/c2cccnc2)c([N+](=O)[O-])cc1OC`, the Potency was 4.6 µM (active).
Same read-out and setting: then `Cc1cnc(N=Nc2ccccc2)[nH]1`, with 9.18 µM (active).
Consider `COc1cc2nc(N3CCN(C)CC3)nc(NC3CC3)c2cc1OC`, for which the Potency is 0.365 µM (active).
For the compound `Cc1cc(Nc2ccccc2)c2c([N+](=O)[O-])ccc(C)c2n1`, the Potency is 0.259 µM (active).
On the same count and under the same terms, then `COc1cc(/C=C2\SC(=O)N(Cc3ccc(Cl)cc3)C2=O)cc([N+](=O)[O-])c1O`, with 1.63 µM (active).
As for `O=[N+]([O-])c1ccc(CSc2nnc(-c3cnccn3)o2)cc1`, the Potency is 2.31 µM (active).
With `Cc1ccc(-c2nc3ncccc3o2)cc1NC(=O)c1ccc([N+](=O)[O-])o1`, the Potency was 0.918 µM (active).
The same measure, in the same setting: the value for `Cc1ncc([N+](=O)[O-])n1CCO` was 4.1 µM (active) and 4.6 µM (active).
For the compound `Cc1ccc(CSc2nnc(Cn3c(=O)sc4ccccc43)n2C)cc1`, the “activity change, negative = killing” value is -21.4%.
Regarding `CCOC(=O)N1CCN(C(=O)c2ccc(Cl)c(NC(=O)c3cccs3)c2)CC1`, the “activity change, negative = killing” value was 19.9%.
With `Cc1cccc(N2CCN(Cc3ccc([N+](=O)[O-])o3)CC2)c1C`, the Potency was 0.729 µM (active).
With `Cn1nc([N+](=O)[O-])nc1Sc1cccc2cccnc12`, the Potency is 7.29 µM (active).
With `Cc1ccc(CSc2nc3ccncc3[nH]2)cc1`, the Potency was 0.259 µM (active).
In the case of `CC(=O)c1c(COC(=O)c2ccccc2Cl)nc2ccccc2[n+]1[O-]`, the Potency is 14.5 µM (active).
Same read-out and setting: the value for `Cc1cccnc1NC(=O)c1ccc([N+](=O)[O-])o1` was 0.918 µM (active); that for `CCOC(=O)c1nc(C(=O)NCc2ccc(C)cc2)nc2ccccc12` was 7.29 µM (active).
Turning to `Cc1c(N=Nc2ccc(O)cc2)c(=O)n(-c2ccccc2)n1C`, the Potency was 5.16 µM (active).
For `O=C(NNC(=O)c1ccncc1)Nc1cccc([N+](=O)[O-])c1`, the “activity change, negative = killing” value was -9.26%.
In the case of `O=C(Cc1ccc(-n2c(=O)c3sccc3n(CC(=O)Nc3ccccc3)c2=O)cc1)NCc1ccco1`, the “activity change, negative = killing” value is 15%.
For the compound `Cc1onc(-c2ccccc2Cl)c1C(=O)NNC(=O)c1ccc(F)cc1`, the “activity change, negative = killing” value is -38.8%.
Consider `Cc1cccc(-n2nc([N+](=O)[O-])c(=NCc3cccnc3)n2O)c1`, for which the Potency is 4.1 µM (active).
As to `Cc1cc(Nc2ccccc2)c2c([N+](=O)[O-])cc(C)c(C)c2n1`, the Potency was 0.259 µM (active).
Still for that read-out and setting: then `Cc1nc2ccccc2n1/N=C/c1ccc([N+](=O)[O-])s1`, with 1.63 µM (active); and `CN(C(=O)CN1CCN(c2ccc([N+](=O)[O-])cn2)CC1)c1ccccc1`, with 4.1 µM (active).
In the case of `O=C(Nc1ccccc1N1CCOCC1)c1ccc([N+](=O)[O-])s1`, the Potency is 2.05 µM (active).
With `CCc1cccc(N=c2c([N+](=O)[O-])nn(-c3ccc(Cl)cc3)n2O)c1`, the Potency was 1.45 µM (active).
Take `CCn1c(CCNC(=O)c2ccc(F)cc2)nc2ccccc21`: the “activity change, negative = killing” value is 1.8%.
With `CC(NC(=O)COc1cccnc1[N+](=O)[O-])c1ccc(Cl)cc1` (stereo not drawn), the Potency was 5.16 µM (active).
The same measure, in the same setting: the value for `Cc1cnc([N+](=O)[O-])n1CCOC(=O)NC(=O)c1ccccc1` was 0.918 µM (active).
`Cc1nonc1OCCn1c([N+](=O)[O-])cnc1C`: the Potency was 1.16 µM (active).
On the same count and under the same terms, then `CC(Oc1cccnc1[N+](=O)[O-])C(=O)Nc1ccc(F)cc1` (stereo not drawn), with 5.16 µM (active); and `CCN(CC)/[N+]([O-])=N/Oc1ccc([N+](=O)[O-])cc1[N+](=O)[O-]`, with 4.1 µM (active); and `Clc1ccc2c(N/N=C/c3ccc(Br)cc3)ccnc2c1`, with 0.516 µM (active).
For `O=c1c(-c2cccc([N+](=O)[O-])c2)[n+]([O-])c2ccccc2n1O`, the Potency is 5.16 µM (active).
Consider `COc1cc(/C=C/c2ccc3cccc(OC)c3n2)c(O)c([N+](=O)[O-])c1`, for which the Potency is 1.63 µM (active).
Still for that read-out and setting: the value for `O=C(CN1C(=O)c2ccccc2S1(=O)=O)c1ccc2c(c1)OCCO2` was 2.9 µM (active).
`Cc1ccc(C2=NCCn3c2c2ccc(C(F)(F)F)cc2[n+]3[O-])cc1`: the Potency was 0.13 µM (active).
On to `CC(=O)NCCNC(=O)c1ccc(CSc2ccc(Cl)cc2)cc1`, for which the “activity change, negative = killing” value was -13.7%.
Turning to `O=C(CSc1nnc(NC(=O)c2c(F)cccc2F)s1)Nc1ccc(F)cc1`, the “activity change, negative = killing” value is -33.4%.
The same measure, in the same setting: the value for `COc1ccc(Cc2noc(CN(C)Cc3ccc(-n4cccn4)cc3)n2)cc1OC` was -6.65%.
For `CN(Cc1cccc(Cl)c1)C(=O)C1CCC(=O)N(C2CC2)C1` (stereo not drawn), the “activity change, negative = killing” value was -13%.
As for `O=C(Cc1ccc2c(c1)OCO2)NN=Cc1ccc([N+](=O)[O-])o1`, the Potency was 0.918 µM (active).
For `CC12CCC(C(=O)Nc3ncc([N+](=O)[O-])s3)(OC1=O)C2(C)C` (stereo not drawn), the Potency is 0.206 µM (active).
In the case of `CCN1/C(=C\c2ccc3ccccc3[n+]2CC)Sc2cc(C)ccc21`, the “activity change, negative = killing” value is -1.8%.
On to `Cc1ccc(C)c(-c2nnc(NC(=O)c3ccc([N+](=O)[O-])o3)o2)c1`, for which the Potency was 0.516 µM (active).
For `COc1ccc(N(Cc2ccccc2)C(=O)OC(C)(C)C)c(C(=O)N(C)OC)c1`, the “activity change, negative = killing” value is -1.53%.
Take `Cc1ccccc1Cn1nnc2c1C(=O)c1ccccc1C2=O`: the Potency is 2.9 µM (active).
Regarding `CC(=O)c1c(C)n([O-])c2cc(C)ccc2[n+]1=O`, the Potency is 0.818 µM (active).
Regarding `COc1cc(C(=O)NC(=S)Nc2ccc(Cl)cn2)cc(OC)c1OC`, the “activity change, negative = killing” value is -7.19%.
For the compound `CCN(CC)C(=O)Cn1cc([N+](=O)[O-])cc1[N+](=O)[O-]`, the Potency was 0.46 µM (active).
`CC1(C)[N+]([O-])=C2C(=[N+]([O-])C1(C)C)c1ccccc1/C2=N\O`: the Potency was 1.63 µM (active).
On to `COc1ccc(-n2nc([N+](=O)[O-])c(=NCc3cccnc3)n2O)cc1`, for which the Potency was 2.59 µM (active).
On the same count and under the same terms, the value for `Cc1ccc(S(=O)(=O)N2[C@@H](c3ccccc3)C(C(=O)O)=CC[C@H]2c2cccc(Cl)c2)cc1` was 0.103 µM (active); that for `CC(=O)Nc1ccc(NC(=O)c2c([N+](=O)[O-])cnn2C)cc1` was 1.3 µM (active).
As for `COc1ccccc1NS(=O)(=O)c1cccc(C(=O)N/N=C/c2ccc([N+](=O)[O-])o2)c1`, the Potency is 4.1 µM (active).
Turning to `[O-][n+]1c2ccccc2c2n1CCN=C2c1ccc(Cl)cc1`, the Potency was 0.29 µM (active).
As to `Cn1c(CNC(=O)c2ccccc2F)cc2ccccc21`, the “activity change, negative = killing” value was 11%.
Take `Cc1ccc(NC(C)C(=O)N/N=C/c2ccc([N+](=O)[O-])s2)cc1` (stereo not drawn): the Potency was 2.9 µM (active).
Take `CC(=O)OCCSc1c(-c2ccccc2)c2cc(Cl)ccc2[nH]c1=O`: the “activity change, negative = killing” value was -2.52%.
For the compound `COc1cccc(CSc2nc3ccncc3[nH]2)c1`, the Potency was 1.63 µM (active).
For `Cc1cc(C(=O)COC(=O)c2cccc(NS(C)(=O)=O)c2)c(C)n1CC1CCCO1` (stereo not drawn), the Potency is 4.1 µM (active).
`COc1ccc2nc(C)cc(N/N=C/c3ccc(F)cc3)c2c1`: the Potency is 1.16 µM (active).
On to `CC1(C)Oc2ccc3ccc(=O)oc3c2C(/C=N/O)C1=O` (stereo not drawn), for which the “activity change, negative = killing” value is 5.31%.
Regarding `Cc1ncc([N+](=O)[O-])n1CCOC(=O)Nc1ccc([N+](=O)[O-])cc1`, the Potency was 0.146 µM (active).
On the same count and under the same terms, then `O=C(N/N=C/c1ccc([N+](=O)[O-])o1)c1cc(-c2ccc(-c3ccccc3)cc2)nc2ccccc12`, with 1.03 µM (active); and `O=[N+]([O-])c1nn(-c2ccc3c(c2)OCCO3)n(O)c1=NC1CCCC1`, with 3.65 µM (active); and `O=C(COc1ccc(Cl)cc1)Nc1ncc([N+](=O)[O-])s1`, with 0.41 µM (active).
For `Cc1cccc(N2CCN(C(=S)Nc3ccc4nc(N5CCN(C)CC5)cc(C)c4c3)CC2)c1C`, the Potency was 1.03 µM (active).
